Test results as given in PubChem BioAssay (NCI).
This is part of a sample that, as a whole, favours compounds with a hit. Of some 83,000 tested, about 20% had one in any assay.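 Note: values are percent growth. 100 is the growth of untreated cells, values between 100 and 0 indicate rising inhibition; between -100 and 0 indicates cell death.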 The source made the active and inactive calls. The calls were made as follows: active = growth percent below 10; inactive = the rest.

Columns and labels:
Test in all cases: NCI-60 one-dose screen, 48 h (100 = growth as untreated, 0 = no growth, -100 = all killed)
NCI-H23 lung = settings: 10 µM unless noted
HOP-62 NSCLC = settings: 10 µM unless noted
NCI-H460 lung = settings: 10 µM unless noted
HOP-92 NSCLC = settings: 10 µM unless noted
NCI-H522 lung = settings: 10 µM
A549/ATCC NSCLC = settings: 10 µM unless noted
786-0 renal = settings: 10 µM unless noted
COLO 205 colon = settings: 10 µM unless noted
DU-145 prostate = settings: 10 µM unless noted
K-562 leukemia = settings: 10 µM unless noted
MALME-3M melanoma = settings: 10 µM unless noted
MDA-MB-231 breast = settings: 10 µM unless noted
RXF 393 renal = settings: 10 µM unless noted
SF-268 CNS = settings: 10 µM unless noted
SF-295 CNS = settings: 10 µM unless noted
SF-539 CNS = settings: 10 µM unless noted
UACC-257 melanoma = settings: 10 µM unless noted
M14 melanoma = settings: 10 µM unless noted
NCI-H322M lung = settings: 10 µM unless noted
NCI-H226 lung = settings: 10 µM

Measured: growth

O=c1onc(-c2ccccc2)c2ccccc12
inactive: NCI-H23 lung 104% | HOP-62 NSCLC 117% | NCI-H460 lung 109% | HOP-92 NSCLC 95.4% | NCI-H522 lung 101% | A549/ATCC NSCLC 109% | 786-0 renal 105% | COLO 205 colon 119% | DU-145 prostate 113% | K-562 leukemia 105% | MALME-3M melanoma 121% | MDA-MB-231 breast 97% | RXF 393 renal 90.5% | SF-268 CNS 113% | SF-295 CNS 101% | SF-539 CNS 122% | UACC-257 melanoma 120% | M14 melanoma 118%

Oc1ccc2ccccc2c1C1NN=C(c2ccccc2)S1 (centres undefined)
inactive: NCI-H23 lung 35% | NCI-H322M lung 29.2% | HOP-92 NSCLC 42.8% | A549/ATCC NSCLC 18% | COLO 205 colon 16.6% | DU-145 prostate 21.1% | K-562 leukemia 18.6% | MDA-MB-231 breast 38.7% | RXF 393 renal 67% | SF-268 CNS 20.9% | SF-539 CNS 12%
active: NCI-H460 lung -27.8% | 786-0 renal 6.82% | SF-295 CNS -8.68% | UACC-257 melanoma -6.81% | M14 melanoma -8.91%

CCC(C)[C@H]1O[C@]2(CC[C@@H]1C)C[C@@H]1C[C@@H](C/C=C(\C)[C@@H](OC3C[C@H](OC)C(O[C@H]4C[C@H](OC)[C@@H](O)[C@H](C)O4)[C@H](C)O3)[C@@H](C)/C=C/C=C3\CO[C@@H]4[C@H](O)C(C)=C[C@@H](C(=O)O1)[C@]34O)O2 (some centres undefined)
inactive: NCI-H322M lung 52.7% | HOP-62 NSCLC 29.5% | NCI-H522 lung 17.2% | A549/ATCC NSCLC 21.3% | DU-145 prostate 22.1% | K-562 leukemia 14.1% | SF-268 CNS 25.1% | UACC-257 melanoma 47.3%
active: NCI-H226 lung 6.79% | NCI-H460 lung 3.02% | HOP-92 NSCLC -6.11% | 786-0 renal -79.7% | COLO 205 colon -41.6% | MALME-3M melanoma 0.803% | MDA-MB-231 breast -15.6% | RXF 393 renal -23.1% | SF-295 CNS -36.7% | SF-539 CNS -15.4% | M14 melanoma -73.1%

O=c1[nH]c(=S)[nH]c(=O)n1Cc1cccc2ccccc12
inactive: NCI-H23 lung 102% | NCI-H322M lung 114% | NCI-H460 lung 97.6% | A549/ATCC NSCLC 99.7% | COLO 205 colon 120% | DU-145 prostate 116% | K-562 leukemia 90.1% | MALME-3M melanoma 97.3% | MDA-MB-231 breast 106% | SF-268 CNS 107% | SF-295 CNS 77.4% | SF-539 CNS 103% | M14 melanoma 104%

COc1ccc(-c2nc3sc(C)nn3c2-c2nc3cc(C)c(C)cc3[nH]2)cc1
inactive: NCI-H23 lung 93.9% | NCI-H322M lung 99.4% | NCI-H460 lung 99.9% | HOP-92 NSCLC 87.9% | A549/ATCC NSCLC 96.3% | 786-0 renal 98.4% | COLO 205 colon 115% | DU-145 prostate 101% | K-562 leukemia 97.2% | MALME-3M melanoma 88.3% | MDA-MB-231 breast 99.6% | RXF 393 renal 99.5% | SF-268 CNS 101% | SF-539 CNS 95% | UACC-257 melanoma 100% | M14 melanoma 103%

COc1cc(C(=O)/C=C/c2c(-c3cccs3)nc3sccn23)cc(OC)c1OC
active: NCI-H322M lung 8.06% | HOP-62 NSCLC 0.498% | NCI-H460 lung -27.9% | HOP-92 NSCLC -5.38% | NCI-H522 lung -13% | A549/ATCC NSCLC -3.26% | 786-0 renal -13.9% | COLO 205 colon -49.7% | DU-145 prostate 3.28% | MDA-MB-231 breast 7.07% | RXF 393 renal -20.7% | SF-295 CNS -35.8% | SF-539 CNS -27.6% | UACC-257 melanoma 5.19% | M14 melanoma 7.73%
inactive: NCI-H226 lung 26.2% | K-562 leukemia 15.4% | MALME-3M melanoma 34.8% | SF-268 CNS 17.7%

COc1cc(-c2nc3ccccc3o2)cc(CN2CCN(c3ccccc3)CC2)c1O
inactive: NCI-H23 lung 37.8% | HOP-62 NSCLC 47.1% | NCI-H460 lung 51% | HOP-92 NSCLC 81.8% | NCI-H522 lung 58.4% | A549/ATCC NSCLC 30.2% | 786-0 renal 90.2% | COLO 205 colon 117% | DU-145 prostate 71.8% | K-562 leukemia 40.1% | MALME-3M melanoma 63% | MDA-MB-231 breast 69.3% | RXF 393 renal 107% | SF-268 CNS 83.3% | SF-295 CNS 36.2% | SF-539 CNS 94.7% | UACC-257 melanoma 86.7% | M14 melanoma 52.5%

CN1CCC(OC2c3ccccc3CCc3ccccc32)CC1
inactive: NCI-H23 lung 94.6% | NCI-H322M lung 92.8% | NCI-H460 lung 106% | NCI-H522 lung 96.7% | A549/ATCC NSCLC 96.2% | 786-0 renal 103% | COLO 205 colon 99.1% | DU-145 prostate 107% | K-562 leukemia 96.8% | MALME-3M melanoma 102% | MDA-MB-231 breast 74.8% | RXF 393 renal 89.2% | SF-268 CNS 89.5% | SF-295 CNS 88.6% | SF-539 CNS 102% | UACC-257 melanoma 92.6% | M14 melanoma 103%

CCCCc1ccc(NC(=O)C(F)(F)F)cc1
inactive: NCI-H23 lung 106% | HOP-62 NSCLC 102% | NCI-H460 lung 108% | HOP-92 NSCLC 104% | NCI-H522 lung 82% | A549/ATCC NSCLC 102% | 786-0 renal 91.8% | COLO 205 colon 107% | DU-145 prostate 100% | K-562 leukemia 85.8% | MALME-3M melanoma 140% | MDA-MB-231 breast 99.8% | RXF 393 renal 93.4% | SF-268 CNS 83.9% | SF-295 CNS 105% | SF-539 CNS 100% | UACC-257 melanoma 110% | M14 melanoma 105%
